The whole screen tested about 300,000 compounds, of which about 3,200 (1.1%) were called active. Shown is part of a subset that was picked to be rich in actives. Values without a mark were called inactive. No stated cut-off is given here; in the data, active means inhibition above about 75%; inconclusive means no clear call, values can overlap the other calls; inactive means below that; tested in HMLE shEcad cells.

The assay can be described thus: growth suppression of cancer stem-like cells – cell-based, luminescence, primary screen (AID 2717). To be noted: cancer stem cell-like cells viability, at 7.5 µM, stronger effect = higher value.
Take `Cc1ccc(CNC(=O)CC(NC(=O)c2ccccc2)c2ccccc2)cc1` (centres undefined): the inhibition was -10.4%.

Take `Cc1cccc(C(=O)OCC(=O)NC(C)C2CC3CCC2C3)c1O` (centres undefined): the inhibition was -4.77%.

For `COc1ccc2[nH]cc(/C=C(/C#N)S(=O)(=O)c3ccccc3)c2c1`, the inhibition was 12.3%.

Regarding `CC1(C)C=Cc2c(ccc3c2OC[C@@H](c2ccc(O)cc2O)C3)O1`, the inhibition is 90% (active).

For `O=[N+]([O-])c1c(NCCO)cc(Sc2nc3ccccc3s2)c2nonc12`, the inhibition was 78.7% (active).

For the compound `O=C(O)CCn1cc(/C=C/C(=O)c2ccc(Cl)cc2)c(-c2cccc(Br)c2)n1`, the inhibition is 78.2% (active).

As for `O=C(CN1C(=O)c2ccc([N+](=O)[O-])cc2C1=O)Nc1nnc(C2CC2)s1`, the inhibition was -20.4%.

For `Cc1nnsc1C(=O)N/N=C/c1ccccc1Cl`, the inhibition is -13.9%.

On to `CCCCC(=O)Nc1ccc(C(=O)Nc2cc(C(F)(F)F)ccc2Cl)cc1`, for which the inhibition was 5.17%.

`Cc1ccc(-c2csc(-c3cc(C)on3)n2)cc1`: the inhibition is -0.292%.

`CCN1CCN(CCNC(=O)c2ccc(/C=C3/Sc4ccccc4N(Cc4cccc(C)c4)C3=O)cc2)CC1`: the inhibition was 102% (active).

With `CC(Sc1ccccc1F)C(=O)Nc1cccc(S(=O)(=O)N2CCOCC2)c1` (centres undefined), the inhibition is -6.48%.

In the case of `COc1ccc(Cl)cc1NC(=O)COC(=O)c1ccc(Br)o1`, the inhibition is 0.173%.

`CC(NS(=O)(=O)c1ccc(Br)cc1)C(=O)NCC1CCCO1` (centres undefined): the inhibition was -4.45%.

On to `COC(=O)c1ccc(C)c(NC(=O)Cn2c(C)csc2=O)c1`, for which the inhibition is 13.1%.

In the case of `COc1ccc(C2(c3ccc(OC)cc3)NC(=O)N(CC(=O)Nc3cc(C)on3)C2=O)cc1`, the inhibition is -19.5%.

Take `C/C=C/c1ccc(OCC(=O)NNC(=O)CN(C)S(=O)(=O)c2ccc(C)cc2)c(OC)c1`: the inhibition is -2.93%.

As for `O=C1N[C@@H](c2ccccc2)COC(=O)[C@H](Cc2ccc(F)cc2)C/C=C\C[C@@H]1CC(=O)N(CCO)Cc1ccccc1`, the inhibition is 9.15%.

`CCOC(=O)c1c(-c2ccccc2)oc2ccc(OCC(N)=O)cc12`: the inhibition is -4.93%.

For the compound `O=C1NC(c2cccc(Cl)c2)Nc2ccccc21` (centres undefined), the inhibition is 23%.

`COc1ccc2sc(-c3ccc(S(C)(=O)=O)cc3)c(C#Cc3cncn3C)c2c1`: the inhibition is 45.5%.

For `CC(C)=N/N=C1/NC(=O)C(Cc2ccccc2)S1` (centres undefined), the inhibition is -16.9%.

In the case of `CCOC(=O)c1cnc(-n2nc(C)cc2C)nc1NNc1cc(C)nc(-c2ccccc2)n1`, the inhibition is 101% (active).

Consider `COc1cc2c(cc1O)[C@H](Cc1ccc(Oc3cc(C[C@@H]4NCCc5cc(OC)c(O)cc54)ccc3O)cc1)NCC2`, for which the inhibition is 9.97%.
